Measured values as given in PubChem BioAssay (NCATS).
Several values for one entry are separate records, joined by “and”; a condition that tells them apart may be missing. Identical values can stand only once. Results filed as inconclusive are left out. A call without a number means that no potency is given here. Activity calls are given as the source filed them. Unless noted, the call rests on the fitted dose curve.

Experiments:
[1] = molecular target: Bile acid receptor (Homo sapiens) (UniProt Q96RI1); test: qHTS assay for small molecule antagonists of farnesoid X receptor signaling (AID 588526); settings: HEK293T FXR-UAS-bla, beta-lactamase ratio, antagonist mode; series mostly up to 76.7 µM
In short: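 Concentration-response titrations were fitted to the Hill equation for half-maximal inhibition and maximal response, with data normalised to 50 uM chenodeoxycholic acid and DMSO control wells. Cells: FXR-UAS-bla HEK293T, dialyzed FBS.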

[2] = molecular target: Glucocorticoid receptor (Homo sapiens) (UniProt P04150); test: qHTS assay for small molecule agonists of glucocorticoid receptor signaling (AID 588532; active means well fitted curve in the direction sought with a large enough effect in the signal ratio, with a control signal flat; the % refers to the signal ratio); settings: HeLa MMTV-bla, beta-lactamase ratio, agonist, 18 h; stronger effect = higher value; percent of dexamethasone control, DMSO zero
In short: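 Stimulation of a glucocorticoid response element-driven beta-lactamase gene was measured in HeLa cells. Responses were scaled between DMSO basal and 0.1 uM dexamethasone, then fitted for half-maximal stimulation.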

[3] = molecular target: Glucocorticoid receptor (Homo sapiens) (UniProt P04150); test: qHTS assay for small molecule antagonists of glucocorticoid receptor signaling (AID 588533; active means well fitted inhibition curve with a large enough effect in the signal ratio, with a control signal flat, not every such curve was filed as active; the % refers to the signal ratio;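 further: cells stimulated with 2 nM dexamethasone as agonist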); settings: HeLa MMTV-bla, GRE beta-lactamase ratio, antagonist mode, 18 h; series mostly up to 76.8 µM
In short: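 Antagonist-mode qHTS: compound titrations added to GRE-bla HeLa cells, then dexamethasone 2 nM final; 18 h, 37 C. CCF4 FRET fluorescence normalized to dexamethasone and DMSO; IC50 from Hill fit.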

[4] = qHTS assay for small molecule antagonists of peroxisome proliferator-activated receptor delta signaling (AID 588535; active means well fitted inhibition curve with a large enough effect in the signal ratio, with a control signal flat, not every such curve was filed as active; the % refers to the signal ratio;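 on max response: cells co-treated with a PPAR-delta agonist as stimulator during compound exposure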); settings: HEK293T PPARd-UAS-bla, beta-lactamase FRET ratio, 18 h; 460 nm channel
In short: (§1)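 Reporter: UAS-bla under PPAR-delta response element, HEK293T host. Medium: 2% charcoal/dextran FBS. Dosing: titration, 18 hrs, 37 C. Detection: CCF4, 2 hrs RT, 405 ex/460 and 530 em.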

[5] = molecular target: Peroxisome proliferator-activated receptor delta (Homo sapiens) (UniProt Q03181); test: as above; settings: HEK293T PPARd-UAS-bla, beta-lactamase FRET ratio, 18 h; series mostly up to 76.7 µM
In short: as §1

[6] = molecular target: Vitamin D3 receptor (Homo sapiens) (UniProt P11473); test: qHTS assay for small molecule antagonists of vitamin D receptor signaling (AID 588541); settings: HEK293T VDR-UAS-bla, beta-lactamase ratio, antagonist mode; series mostly up to 76.7 µM;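 further: receptor activated by calcitriol during compound treatment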
In short: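 VDR-UAS-bla HEK293T cells (2000/well, 2% charcoal-stripped FBS) were treated with titrated compounds plus 1-alpha,25-dihydroxyvitamin D3 (50 nM or 3 nM final) for 16 h at 37 C. CCF4 beta-lactamase fluorescence was read; Hill fits gave IC50.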

[7] = molecular target: Vitamin D3 receptor (Homo sapiens) (UniProt P11473); test: qHTS assay for small molecule agonists of vitamin D receptor signaling (AID 588543); settings: HEK293T VDR-UAS-bla, beta-lactamase ratio, 16 h; series mostly up to 76.8 µM
In short: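 Measured: β-lactamase reporter activity (CCF4, 405 nm excitation, 460/530 nm emission) in HEK293T VDR-UAS-bla cells after 16 h compound exposure at 37 °C. Normalization against 50 nM 1α,25-dihydroxyvitamin D3 and DMSO; Hill-fit EC50.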

[8] = molecular target: Peroxisome proliferator-activated receptor gamma (Homo sapiens) (UniProt P37231); test: qHTS assay for small molecule agonists of peroxisome proliferator-activated receptor gamma signaling (AID 588536; active means well fitted curve in the direction sought with a large enough effect in the signal ratio, with a control signal flat, not every such curve was filed as active; the % refers to the signal ratio); settings: HEK293 PPARg-UAS-bla, beta-lactamase ratio, 16 h, percent of rosiglitazone response, DMSO as zero; series mostly up to 76.7 µM
In short: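 GeneBLAzer PPAR-gamma-UAS-bla HEK293 cells in 1% charcoal/dextran-treated FBS medium were treated 16 h at 37 C with compounds. Beta-lactamase activity was read by CCF4 ratio (460/530 nm). Response was normalized to 2 uM rosiglitazone (100%) and DMSO, then Hill-fitted for EC50 and efficacy.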

[9] = molecular target: Peroxisome proliferator-activated receptor gamma (Homo sapiens) (UniProt P37231); test: qHTS assay for small molecule antagonists of peroxisome proliferator-activated receptor gamma signaling (AID 588537; active means well fitted inhibition curve with a large enough effect in the signal ratio, with a control signal flat, not every such curve was filed as active; the % refers to the signal ratio;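 further: reporter cells co-stimulated with 50 nM rosiglitazone agonist during compound treatment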); settings: HEK293 PPARg-UAS-bla, beta-lactamase ratio, antagonist mode; series mostly up to 76.8 µM
In short: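 We seeded GeneBLAzer HEK293 reporter cells at 3000 per well, allowed 6-6.5 h attachment at 37 C, then co-treated with test compound titrations and 50 nM rosiglitazone overnight (16 h). Inhibition was quantified from 460/530 nm emission ratios.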

Sequence of Peroxisome proliferator-activated receptor delta (Homo sapiens) (Q03181 whole entry, looked up): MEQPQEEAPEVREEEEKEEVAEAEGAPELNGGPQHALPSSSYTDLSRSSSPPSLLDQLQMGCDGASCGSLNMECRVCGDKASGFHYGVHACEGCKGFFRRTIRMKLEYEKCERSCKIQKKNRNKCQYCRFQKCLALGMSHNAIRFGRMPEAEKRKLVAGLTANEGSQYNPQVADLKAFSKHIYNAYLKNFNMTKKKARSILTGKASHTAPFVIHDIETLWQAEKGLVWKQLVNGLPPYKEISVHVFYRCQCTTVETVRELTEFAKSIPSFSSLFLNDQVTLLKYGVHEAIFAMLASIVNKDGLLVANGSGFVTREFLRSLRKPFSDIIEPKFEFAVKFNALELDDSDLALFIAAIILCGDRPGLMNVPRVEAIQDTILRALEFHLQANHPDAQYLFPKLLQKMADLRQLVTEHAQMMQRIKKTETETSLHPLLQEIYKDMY
Sequence of Glucocorticoid receptor (Homo sapiens) (P04150 whole entry, looked up): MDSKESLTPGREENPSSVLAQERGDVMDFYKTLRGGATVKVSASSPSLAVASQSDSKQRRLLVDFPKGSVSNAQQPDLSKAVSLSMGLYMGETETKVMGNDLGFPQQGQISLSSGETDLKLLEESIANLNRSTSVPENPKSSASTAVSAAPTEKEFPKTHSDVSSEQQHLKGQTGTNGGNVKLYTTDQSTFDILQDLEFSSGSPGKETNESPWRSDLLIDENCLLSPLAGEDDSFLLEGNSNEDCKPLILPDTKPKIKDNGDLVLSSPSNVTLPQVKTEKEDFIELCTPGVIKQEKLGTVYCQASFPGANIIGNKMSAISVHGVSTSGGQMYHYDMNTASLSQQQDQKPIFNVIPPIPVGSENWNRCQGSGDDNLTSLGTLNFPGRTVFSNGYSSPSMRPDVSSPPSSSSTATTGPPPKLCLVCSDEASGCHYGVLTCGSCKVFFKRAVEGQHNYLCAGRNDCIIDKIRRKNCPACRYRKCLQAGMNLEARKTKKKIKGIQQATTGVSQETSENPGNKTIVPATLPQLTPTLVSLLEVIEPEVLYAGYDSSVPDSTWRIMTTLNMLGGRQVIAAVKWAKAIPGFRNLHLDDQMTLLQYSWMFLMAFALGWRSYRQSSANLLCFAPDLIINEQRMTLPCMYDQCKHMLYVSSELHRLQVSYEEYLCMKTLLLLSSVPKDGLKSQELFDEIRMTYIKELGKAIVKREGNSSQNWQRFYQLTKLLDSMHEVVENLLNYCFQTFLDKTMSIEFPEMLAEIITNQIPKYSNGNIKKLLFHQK
Sequence of Vitamin D3 receptor (Homo sapiens) (P11473 whole entry, looked up): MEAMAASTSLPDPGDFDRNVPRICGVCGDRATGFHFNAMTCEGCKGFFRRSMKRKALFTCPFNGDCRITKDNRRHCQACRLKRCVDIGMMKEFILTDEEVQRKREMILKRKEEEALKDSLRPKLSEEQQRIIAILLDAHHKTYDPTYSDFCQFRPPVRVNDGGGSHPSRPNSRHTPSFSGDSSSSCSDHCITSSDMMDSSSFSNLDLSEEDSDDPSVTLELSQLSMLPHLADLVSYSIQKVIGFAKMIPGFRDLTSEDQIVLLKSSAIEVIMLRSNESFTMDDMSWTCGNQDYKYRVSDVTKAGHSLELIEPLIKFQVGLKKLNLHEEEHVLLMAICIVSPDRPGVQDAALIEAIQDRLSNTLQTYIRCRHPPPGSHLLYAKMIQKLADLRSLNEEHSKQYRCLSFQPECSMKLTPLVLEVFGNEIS
Sequence of Bile acid receptor (Homo sapiens) (Q96RI1 whole entry, looked up): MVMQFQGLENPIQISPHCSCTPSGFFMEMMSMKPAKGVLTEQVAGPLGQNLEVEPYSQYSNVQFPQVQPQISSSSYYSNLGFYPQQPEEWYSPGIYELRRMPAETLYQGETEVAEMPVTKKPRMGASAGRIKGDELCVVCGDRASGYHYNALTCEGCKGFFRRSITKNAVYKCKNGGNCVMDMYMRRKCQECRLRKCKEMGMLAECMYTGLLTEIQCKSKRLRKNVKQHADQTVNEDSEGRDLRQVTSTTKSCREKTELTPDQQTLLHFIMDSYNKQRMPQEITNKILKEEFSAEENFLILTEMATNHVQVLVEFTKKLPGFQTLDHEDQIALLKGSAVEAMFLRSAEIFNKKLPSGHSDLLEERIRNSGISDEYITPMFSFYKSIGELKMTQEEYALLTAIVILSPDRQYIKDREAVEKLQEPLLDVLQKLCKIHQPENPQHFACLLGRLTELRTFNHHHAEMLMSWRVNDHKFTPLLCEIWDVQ
Sequence of Peroxisome proliferator-activated receptor gamma (Homo sapiens) (P37231 whole entry, looked up): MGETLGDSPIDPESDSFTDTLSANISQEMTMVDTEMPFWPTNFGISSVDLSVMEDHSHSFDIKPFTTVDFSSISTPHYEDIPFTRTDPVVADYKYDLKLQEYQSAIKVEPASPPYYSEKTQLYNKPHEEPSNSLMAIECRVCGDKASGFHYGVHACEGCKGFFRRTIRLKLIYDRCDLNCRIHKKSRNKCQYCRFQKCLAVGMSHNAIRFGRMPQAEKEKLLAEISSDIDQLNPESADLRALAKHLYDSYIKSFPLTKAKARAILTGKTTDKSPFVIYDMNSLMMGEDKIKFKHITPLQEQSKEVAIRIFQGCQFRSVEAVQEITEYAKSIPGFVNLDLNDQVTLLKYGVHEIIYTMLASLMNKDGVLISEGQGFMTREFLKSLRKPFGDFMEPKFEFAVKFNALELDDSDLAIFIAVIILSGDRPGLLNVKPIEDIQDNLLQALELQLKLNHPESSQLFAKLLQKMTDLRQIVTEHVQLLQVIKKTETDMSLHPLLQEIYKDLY

SMILES | outcome [1] | activation [2] | outcome [3] | max response [4] | Potency [5] | outcome [6] | outcome [7] | outcome [8] | outcome [9]
CCC(C)O (stereo unspecified) | inactive | 0.0998% (inactive) | inactive | -23.2% | inactive | inactive | inactive | – | –
CC1CCC2CC1C2(C)C (stereo unspecified) | inactive | -2.14% (inactive) | inactive | – | – | – | – | inactive | inactive
CCOCCOCC | inactive | – | inactive | -23% | inactive | inactive | inactive | inactive | inactive
O=C(O)c1ccccc1[N+](=O)[O-] | inactive | 7.49% (inactive) | inactive | – | – | inactive | inactive | inactive | inactive
Cc1cc(C)c(N)cc1C | inactive | 5.44% (inactive) | inactive | 2.74% | inactive | inactive | inactive | inactive | –
CCCCCCCN | inactive | 4.22% (inactive) | inactive | 31.2% | – | inactive | inactive | inactive | inactive
O=C(O)c1ccc(CO)o1 | inactive | -2.95% (inactive) | inactive | – | – | inactive | inactive | inactive | –
Cc1ccccc1C(N)=O | inactive | -0.107% (inactive) | inactive | 16.7% | – | – | – | inactive | inactive
O=C(Cl)c1cccc([N+](=O)[O-])c1 | inactive | 3.39% (inactive) | inactive | 33.5% | – | inactive | inactive | inactive | –
NC(N)=S | inactive | 1.8% (inactive) | inactive | – | – | inactive | inactive | inactive | inactive
NC(=O)/N=N/C(N)=O | inactive | 7.65% (inactive) | inactive | -25.3% | – | inactive | inactive | inactive | inactive
CCCCOCCOCCOCCCC | inactive | 9.2% (inactive) | inactive | – | – | – | – | inactive | inactive
CN(C)CCCCl | inactive | 13.4% (inactive) | inactive | – | – | inactive | inactive | – | –
O=Cc1cccc(Br)c1 | inactive | -2.28% (inactive) | inactive | 21.9% | inactive | – | inactive | inactive | –
CCCCC(C=O)CC (stereo unspecified) | inactive | -0.985% (inactive) | inactive | -2.18% | inactive | inactive | inactive | inactive | –
O=CNc1ccccc1 | inactive | -0.553% (inactive) | inactive | – | – | inactive | – | inactive | inactive
CCCCC(CC)COC(=O)CCCCC(=O)OCC(CC)CCCC (stereo unspecified) | inactive | – | inactive | -4.31% and 35.2% | inactive | inactive | inactive | inactive | –
COc1cccc(N)c1 | inactive | – | inactive | – | – | inactive | inactive | – | –
O=C1C=CCCC1 | inactive | – | – | -11% | inactive | – | – | inactive | –
COC(=O)CCCC(=O)OC | inactive | – | inactive | 14.2% | inactive | inactive | inactive | – | –

SMILES | outcome [1] | activation [2] | outcome [3] | max response [4] | Potency [5] | outcome [6] | outcome [7] | outcome [8] | outcome [9]
CCNc1cc(O)ccc1C | inactive | – | – | – | – | inactive | inactive | – | –
CC(C)(C)OC=O | inactive | – | inactive | – | – | inactive | – | inactive | inactive
BrC/C=C/CBr | inactive | – | – | 20.5% | inactive | – | – | inactive | inactive
O=[N+]([O-])c1ccc(NCCO)c(OCCO)c1 | inactive | – | inactive | 15.8% | inactive | inactive | inactive | inactive | –
CCOC(C)(C)C | inactive | – | – | -1.23% | inactive | – | inactive | inactive | inactive
Cc1ccc(C(=O)O)cc1 | inactive | – | – | – | – | – | – | inactive | –
COc1ccc(N)c(C)c1 | inactive | – | – | -12.2% | inactive | inactive | – | – | –
O=[N+]([O-])c1ccc2nc[nH]c2c1 | inactive | – | – | – | – | – | – | inactive | inactive
CCCCN(CCO)CCCC | inactive | – | – | 4.41% | inactive | inactive | – | inactive | inactive
Cc1nc2ccc(Cl)cc2[nH]1 | inactive | – | inactive | – | – | inactive | inactive | inactive | inactive
Nc1cc(Cl)c([N+](=O)[O-])cc1O | inactive | – | inactive | – | – | inactive | inactive | – | –
Cc1ccccc1C#N | inactive | – | – | -5.92% | – | inactive | – | inactive | –
O=P(O)(OCc1ccccc1)OCc1ccccc1 | inactive | – | – | – | – | inactive | – | inactive | inactive
CC(C)Cc1nccs1 | inactive | – | – | – | – | – | inactive | inactive | –
O=C(O)CNC(=O)c1ccc([N+](=O)[O-])cc1 | inactive | – | – | 53.5% | inactive | inactive | – | inactive | –
Clc1ccccn1 | inactive | – | – | 26.1% | inactive | inactive | inactive | – | –
C[C@@H]1CC2(OC[C@]3(C)O[C@H]23)O[C@H]2C[C@@]3(C)[C@@H]4CC[C@H]5C(C)(C)C(O[C@@H]6OC[C@@H](O)[C@H](O)[C@H]6O)CC[C@@]56C[C@@]46CC[C@]3(C)[C@@H]12 (stereo partly specified) | – | -8.99% (inactive) | – | – | – | – | – | – | –
FC(F)(F)c1ccccc1Cl | inactive | – | – | 25.6% | inactive | – | inactive | inactive | inactive
Nc1cccc(N)c1 | inactive | – | – | – | – | inactive | inactive | inactive | inactive
O=[N+]([O-])c1ccc(CCO)cc1 | inactive | – | inactive | 19.9% | – | inactive | – | inactive | inactive

SMILES | outcome [1] | activation [2] | outcome [3] | max response [4] | Potency [5] | outcome [6] | outcome [7] | outcome [8] | outcome [9]
C=C(C)C(=O)OCC(C)C | inactive | – | – | -19.3% | inactive | inactive | inactive | inactive | –
CCC(O)C(C)(C)C (stereo unspecified) | inactive | – | – | 11.2% | inactive | – | – | inactive | inactive
COc1ccccc1[N+](=O)[O-] | inactive | – | – | – | – | inactive | inactive | – | –
C=CCCCCCCC=C | inactive | – | – | -11.7% | inactive | inactive | inactive | inactive | inactive
O=C1CCC(=O)O1 | inactive | – | inactive | 24.1% | – | – | – | inactive | –
C(=C/c1ccccc1)/c1ccccc1 | inactive | – | – | 11.7% | inactive | inactive | – | inactive | inactive
c1ccc2[nH]cnc2c1 | inactive | – | – | – | – | inactive | inactive | inactive | inactive
O=Cc1ccc(CO)o1 | inactive | – | – | – | – | inactive | inactive | inactive | –
Nc1nc(-c2ccccc2)cs1 | inactive | – | inactive | -2.19% | inactive | inactive | inactive | inactive | –
Oc1c(Cl)ccc(Cl)c1Cl | inactive | – | – | – | – | inactive | inactive | – | –
CCNc1ccccc1 | inactive | – | – | 13.4% | – | inactive | inactive | inactive | inactive
C=CCOC(=O)CCCCCCCC | inactive | – | – | – | – | – | inactive | inactive | inactive
CSCCC=O | inactive | – | inactive | -13.1% | inactive | inactive | – | inactive | –
NC=O | inactive | – | – | – | – | inactive | inactive | inactive | –
Nc1cccc(C(F)(F)F)c1 | inactive | – | – | 14.1% and 46.7% | inactive | – | – | inactive | –
OCCO | inactive | – | – | – | – | inactive | inactive | inactive | –
CCCCCCCCCCCCC1CO1 (stereo unspecified) | – | 0.241% (inactive) | inactive | -13.1% | inactive | – | – | inactive | inactive
CC/C=C/C#N | – | -1.94% (inactive) | inactive | 12.5% | inactive | inactive | inactive | inactive | inactive
